Screens from PubChem BioAssay.
An excerpt weighted towards active compounds, which were near 1.7% of everything screened.
HTR5A inv ctr: HTR5A inverse agonists in luminescence cell assay, primary screen, counter-screen for OPRM1-OPRD1 heterodimer inverse agonist project, full-deck HTS; 5-hydroxytryptamine receptor 5A (Homo sapiens), P47898; HTR5A cell line, inverse agonism; inhibition, % at 9.3 µM; actives 0.083% (n = 340,000); in the data active means inhibition mostly above about 23%, no sharp cut-off; inactive means mostly below about 18%;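 further: 0% = cells with DMSO and 100% = no-cell wells with DMSO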
V-ATPase pHluor: regulators of yeast V-ATPase proton pumping, primary screen, pHLuorin cytosolic pH fluorescence | S. cerevisiae | response, % at 10 µM | actives 0.37% (n = 350,000) | AID 504577, 2011; in the data active means response mostly above about 7.3%, no sharp cut-off; inactive means mostly below about 5.4%; further: actives read high
OPRM1-OPRD1 inv: inverse agonists of MOR-DOR heterodimerization, primary screen, cell-based, luminescence | Mu-type opioid receptor (Homo sapiens) + Delta-type opioid receptor (Homo sapiens), … | cell-based MOR-DOR heterodimer luminescence, inverse agonism | inhibition, % at 9.3 µM | actives 0.21% (n = 340,000); in the data active means inhibition above about 22%, passing the limit was not always enough;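 further: 0% = cells with DMSO and 100% = wells without cells with DMSO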
Target sequence (P35372 whole entry, looked up): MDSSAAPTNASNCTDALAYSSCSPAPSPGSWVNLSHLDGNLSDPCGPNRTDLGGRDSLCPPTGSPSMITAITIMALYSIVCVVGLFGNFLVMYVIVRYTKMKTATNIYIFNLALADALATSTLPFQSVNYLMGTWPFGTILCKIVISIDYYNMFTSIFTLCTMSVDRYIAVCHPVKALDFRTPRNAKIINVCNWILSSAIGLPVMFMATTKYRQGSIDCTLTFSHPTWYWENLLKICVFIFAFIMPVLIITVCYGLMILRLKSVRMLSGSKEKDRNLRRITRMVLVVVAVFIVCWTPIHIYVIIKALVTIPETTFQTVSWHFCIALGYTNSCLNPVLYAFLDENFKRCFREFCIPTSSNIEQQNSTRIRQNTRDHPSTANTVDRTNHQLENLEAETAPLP
Target sequence (P41143 whole entry, looked up): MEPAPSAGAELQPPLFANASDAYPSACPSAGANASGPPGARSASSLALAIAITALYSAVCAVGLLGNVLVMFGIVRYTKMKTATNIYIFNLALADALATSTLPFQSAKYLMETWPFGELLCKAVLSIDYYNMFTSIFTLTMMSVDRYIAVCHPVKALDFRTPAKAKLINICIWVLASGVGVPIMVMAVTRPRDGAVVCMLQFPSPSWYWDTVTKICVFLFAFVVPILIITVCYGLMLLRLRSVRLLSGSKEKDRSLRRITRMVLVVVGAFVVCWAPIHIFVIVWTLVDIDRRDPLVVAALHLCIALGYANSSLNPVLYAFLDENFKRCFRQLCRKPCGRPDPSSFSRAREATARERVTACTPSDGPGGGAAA
beta cell repl: inducers of MIN6 beta-cell proliferation, primary screen, ATP luminescence, uHTS; MIN6 cells proliferation, ATPlite luminescence, 48 h; cells starved in 0.2% serum; 100% = growth in 10% serum; proliferation, % at 10 µM; actives 0.29% (n = 330,000);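 active means compounds whose signal lies at least 3.5 SD above the mean of all wells on their plate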;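 further: 0% = DMSO-treated cells in low-serum medium and 100% = 10% serum control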
MOR-DOR ag: agonists of OPRM1-OPRD1 heterodimerization, primary screen, cell-based, luminescence. cells. actives 0.3% (n = 340,000). activation, % at 9.3 µM. Mu-type opioid receptor (Homo sapiens) + Delta-type opioid receptor (Homo sapiens), …. AID 504326, 2011; in the data active means activation above about 18%;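 further: 0% = vehicle-treated cells and 100% = reference agonist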
HTR5A ag ctr: HTR5A agonists in luminescence cell assay, primary screen, counter-screen for OPRM1-OPRD1 heterodimer agonist project, full-deck HTS; cell-based; actives 0.61% (n = 340,000); activation, % at 9.3 µM; AID 504692, 2011; 5-hydroxytryptamine receptor 5A (Homo sapiens), P47898; in the data active means activation mostly above about 9.5%, no sharp cut-off; inactive means mostly below about 7.6%;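 further: 0% = cells with vehicle only and 100% = reference agonist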
V-ATPase pH SP: yeast V-ATPase proton pumping modulators, confirmation, S. cerevisiae, pH-sensitive GFP, second cherry-pick | shares compounds with V-ATPase pHluor | S. cerevisiae pHLuorin cytosolic pH, V-ATPase proton transport | response, % at 10 µM | actives 2% (n = 980) | AID 602197, 2012; in the data active means response above about 24%;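 further: plate controls were vehicle wells for no effect and positive control wells for full effect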
* marks the source's active call; other numbers are inactive results; / = not tested or not shown.

SMILES	HTR5A inv ctr	V-ATPase pHluor	OPRM1-OPRD1 inv	beta cell repl	MOR-DOR ag	HTR5A ag ctr	V-ATPase pH SP
O=S(=O)(Nc1ccc(-c2cn3c(n2)SCC3)cc1)c1cc(F)ccc1F	/	-2.9	/	/	/	/	/
CCc1ccccc1N(C(=O)c1snc(C(N)=O)c1N)C(C(=O)NCC1CCCO1)c1ccc(C)o1 (stereo not drawn)	9.1	-1.2	-7.7	-1.3	1.2	1.6	/
O=C(CCSc1ccc(Cl)cc1)NC1CCCCC1	-5.1	12.7*	2.6	0.5	-0.4	1.9	-0.8
COc1ccc(O)c(CN2CCC(n3nccc3NC(=O)c3ccccc3Cl)CC2)c1	-0.8	9.2*	-13.7	-3.2	2.7	0.3	2.2
CN1CCN(S(=O)(=O)c2ccc(C#N)cc2)C(c2ccccc2)C1 (stereo not drawn)	-15.4	-0.5	4.8	-2.2	-1.2	5.6	/
Cc1ccc(C(=O)N/C(=C\c2ccco2)C(=O)NCCc2c[nH]c3ccccc23)cc1	-37.6	0.0	19.7	-0.5	-3.3	14.1	/
Cc1c(Cl)cccc1NC(=O)NN1CCN(C)CC1	2.0	-1.4	-2.9	-1.2	0.6	3.8	/
CC(=O)c1cccc(NC(=O)CN2CCc3cc4c(cc3C2C)OCCCO4)c1 (stereo not drawn)	-9.5	-0.5	-2.7	-0.1	0.5	-1.9	/
C=CCn1c(SCC(=O)Nc2cc(C)ccc2OC)nnc1-c1ccco1	3.3	10.8*	0.3	2.4	-0.1	6.4	0.2
O=C(NCC1(N2CCCCC2)CCCCC1)c1ccc(S(=O)(=O)N2CCCC2)cc1	-9.8	7.8*	3.8	-0.4	-0.7	4.0	-6.5
COc1ccc2c(=O)cc(-c3ccccc3F)oc2c1	-8.7	5.7*	11.0	-2.3	-2.2	-5.5	-0.8
CN(C)C(CNC(=O)c1ccc(S(=O)(=O)Nc2cccc(C(F)(F)F)c2)cc1)c1ccco1 (stereo not drawn)	6.8	10.2*	6.2	3.1	-1.0	-3.2	2.2
Cc1ccc(Cl)cc1N1CCN(S(=O)(=O)c2ccc(-c3ccc(=O)[nH]n3)o2)CC1	-13.3	4.4	-48.7	-0.2	9.8	-3.4	/
CN(CC(=O)NC1CCCCC1)S(=O)(=O)c1ccc(Cl)cc1	4.2	10.8*	10.6	-1.6	-1.9	-0.9	1.3
Cc1ccc(C)c(NC(=O)C(Sc2nc3ccc(C)cc3[nH]2)c2ccccc2)c1 (stereo not drawn)	8.2	0.1	-23.1	-6.0	4.6	1.0	/
NNC(=O)COc1cccc(C(F)(F)F)c1	13.1	11.9*	-22.4	-0.6	4.5	-4.0	2.6
O=C(Nc1cccc(C(=O)O)c1)/C(=C\c1ccc2c(c1)OCO2)NC(=O)c1ccc(Br)o1	-2.5	7.5*	5.6	0.5	-1.0	0.9	3.5
O=[N+]([O-])c1cc(-c2csc(NCCc3nc4cc(Cl)c(N5CCCCC5)cc4n3CCCO)n2)ccc1Cl	-8.6	10.3*	-6.1	-7.3	1.1	3.4	-3.2
COc1ccccc1C(c1nnnn1C(C)C)N1CCN(C(=O)c2ccco2)CC1 (stereo not drawn)	-4.0	-4.4	-4.8	-0.5	0.6	1.4	/
COc1ccc(N2C(=O)NC(NC(=O)c3cccnc3)(C(F)(F)F)C2=O)cc1 (stereo not drawn)	18.8	-2.0	13.3	-1.3	-2.6	-2.9	/
CCOC(=O)CC1COCCN1C(=O)c1cc(COc2ccc(F)cc2Cl)on1 (stereo not drawn)	-3.3	1.0	8.2	-5.2	-1.5	1.7	/
COc1cc2c(cc1OC)C1=C(C#N)CC/C(=N\S(=O)(=O)c3ccccc3)N1CC2	-22.6	-1.8	-3.2	8.1	0.6	-4.1	/
O=C(Nc1ccc(C(=O)O)cc1)/C(=C\c1ccc2c(c1)OCO2)NC(=O)c1ccc(Br)o1	-9.2	0.9	-0.2	1.4	0.0	3.5	/
O=C1CCC(C(=O)Nc2cccc(S(=O)(=O)N3CCOCC3)c2)N1 (stereo not drawn)	-30.4	-4.4	11.0	-0.8	-2.3	-0.3	/
O=C(COc1ccc2ccccc2c1)Nc1nc2ccccc2[nH]1	-11.9	10.7*	-72.0	0.9	12.8	10.9	-3.9
SMILES	HTR5A inv ctr	V-ATPase pHluor	OPRM1-OPRD1 inv	beta cell repl	MOR-DOR ag	HTR5A ag ctr	V-ATPase pH SP
O=C1NC(=S)S/C1=C\c1coc2ccccc2c1=O	18.3	52.0*	-4.6	-1.9	0.7	-4.5	-0.3
COc1ccc(/C=C2\C(=O)NCC(=O)N2C)cc1	12.0	252.9*	11.6	-5.3	-2.5	-3.4	6.5
c1ccc(-c2nn3nnnc3c3ccccc23)cc1	-7.4	-0.4	15.6	-2.4	-2.7	-5.5	/
COc1ccc(-c2nn(-c3ccccc3C)cc2CNCCc2cnc[nH]2)cc1F	9.6	4.0	-42.4	-5.4	9.0	-3.1	/
C[C@H](CO)N1C[C@H](C)[C@@H](CN(C)S(=O)(=O)c2ccc(C#N)cc2)OCc2cnnn2CCCC1=O	/	4.1*	/	/	/	/	1.7
COc1ccc(C)cc1NC(=O)CN1CCCC1c1ccc2c(c1)OCCCO2 (stereo not drawn)	11.8	1.9	0.1	-4.3	0.0	-3.0	/
Cc1nn(C)cc1C(C)NC(=O)c1cc(COc2c(F)cccc2F)on1 (stereo not drawn)	-15.3	11.3*	-5.6	-3.6	0.8	5.4	-2.8
Cc1cccn2c(=O)c(/C=C(\C#N)C(=O)NC3CCS(=O)(=O)C3)c(N3CCC(C)CC3)nc12 (stereo not drawn)	2.1	14.7*	8.0	-3.2	-1.5	0.4	-1.1
Cc1cccc(C(=O)N(NC(=O)Oc2ccccc2)C(C)(C)C)c1	-25.3	6.9*	8.6	0.0	-1.7	5.4	-3.6
CCOC(=O)c1sc2ncnc(Nc3cccc(C(=O)O)c3)c2c1C	-9.0	1.5	4.7	-3.4	-1.0	2.4	/
CN(CC(=O)Nc1ccc(F)cc1)C(=O)CN1C(=O)NC2(CCCCC2)C1=O	-7.5	3.8	7.0	-2.7	-1.4	1.9	/
CCOCCn1c(=NC(=O)CSCC(=O)N2CCOCC2)sc2cc(OC)ccc21	12.9	-1.5	-0.7	-2.9	0.2	-1.3	/
COc1ccc(-n2c(Cc3cccn3C)nnc2SCC(=O)Nc2cccc(OC)c2)cc1	4.8	0.4	0.9	4.6	-0.2	-1.8	/
O=C(/C=C/c1cccc(F)c1)Nc1cc(S(=O)(=O)N2CCOCC2)ccc1N1CCCC1	-15.9	6.5*	-0.1	0.0	0.0	3.1	1.8
COc1cc2ccccc2cc1C(=O)N/N=C/c1cccnc1	11.8	21.5*	-4.0	-0.1	0.8	4.7	3.1
Cc1ccc(C(=O)Nc2nccc(-c3cccs3)n2)cc1	-13.8	8.5*	5.4	-1.3	-1.1	4.5	2.5
Cc1cc(NC(=O)CN2C(=O)NC(C)(c3ccc(Cl)cc3)C2=O)no1 (stereo not drawn)	13.9	-1.0	16.0	1.6	-2.9	1.9	/
CN1CCN(S(=O)(=O)c2cccc(C#N)c2)C(c2ccccc2)C1 (stereo not drawn)	-6.2	12.4*	-7.1	0.5	1.1	-2.3	0.5
COc1c(O)c(O)c2oc(-c3ccccc3)cc(=O)c2c1OC	-12.3	10.6*	-53.0	3.1	9.6	15.5	2.3
Cc1cnc(NC(=O)Cc2ccc(C)c(C)c2)s1	-1.9	5.1	10.8	-0.2	-1.7	0.7	/
